Assay outcomes as filed in PubChem.
NTR1 agonist = agonists of human NTR1, primary screen, imaging, U2OS cells, beta-arrestin-GFP, high content. Neurotensin receptor type 1 (Homo sapiens), P30989. NTR1-U2OS beta-arrestin-GFP spot imaging, agonist mode. activation, % at 20 µM. hit rate 0.17% among 330,000. AID 493036, 2011;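 active means activation at or above 40% of the spot to cytoplasm intensity ratio, with at least 20 cells analyzed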;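 further: 0% = DMSO without peptide and 100% = 100 nM NTR1 peptide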
Target sequence (P30989 whole entry, looked up): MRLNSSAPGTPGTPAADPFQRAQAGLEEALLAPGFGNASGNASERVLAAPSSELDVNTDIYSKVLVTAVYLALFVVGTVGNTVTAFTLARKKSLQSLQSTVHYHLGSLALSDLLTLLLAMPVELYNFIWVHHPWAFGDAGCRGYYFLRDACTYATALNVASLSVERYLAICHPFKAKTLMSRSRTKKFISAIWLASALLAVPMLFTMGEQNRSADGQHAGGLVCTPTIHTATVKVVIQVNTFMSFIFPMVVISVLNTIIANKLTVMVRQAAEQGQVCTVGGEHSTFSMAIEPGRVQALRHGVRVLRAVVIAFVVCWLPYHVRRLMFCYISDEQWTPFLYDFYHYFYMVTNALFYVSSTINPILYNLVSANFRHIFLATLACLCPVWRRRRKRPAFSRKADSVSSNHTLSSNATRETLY
CRFR2-BP ag = agonists of CRF-BP/CRF-R2 complex, primary screen, cell-based, HEK293, calcium dye fluorescence, uHTS | activation, % at 13.2 µM | CRF-binding protein / CRF receptor 2 complex (human) | hit rate 0.46% among 350,000 | calcium dye fluorescence (FLIPR); percent of saturating CRF peptide response;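 active means activation of at least 50%, plus an integration ratio under a set limit after plate pattern correction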;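 further: plate controls were neutral control wells without compound for no effect and CRF at EC100 for full effect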
CRFR2-BP antag = antagonists of CRF-BP/CRF-R2 complex, primary screen, cell-based, HEK293, calcium dye fluorescence, uHTS; CRF-induced calcium fluorescence; inhibition, % at 11.8 µM; hit rate 0.59% among 350,000; AID 588475, 2011;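 active means inhibition of the ligand-induced calcium signal above about 50% at the single tested concentration, limit read from the data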
V-ATPase pH = regulators of yeast V-ATPase proton pumping, primary screen, pHLuorin cytosolic pH fluorescence. hit rate 0.37% among 350,000. response, % at 10 µM. AID 504577, 2011. S. cerevisiae; in the data active means response mostly above about 7.3%, no sharp cut-off; inactive means mostly below about 5.4%; further: actives read high
Starred values were filed as active, the others as inactive. Rows were chosen to be rich in hits. Some 1.5% of all compounds tested hit in one or more screens of this group.

`NC(=O)c1ccc(NC(=O)COC(=O)CCN=C2NS(=O)(=O)c3ccccc32)cc1` gave NTR1 agonist 0, CRFR2-BP ag 0, CRFR2-BP antag 3 and V-ATPase pH 4.
For Cc1ccc(SCc2cc(=O)[nH]c(SCC(=O)Nc3cc(Cl)ccc3Cl)n2)cc1 the results were NTR1 agonist 4, CRFR2-BP ag 0, CRFR2-BP antag 68* and V-ATPase pH -1.
For O=C(COc1ccc(C(=O)c2ccccc2)cc1)Nc1cccnc1 the results were NTR1 agonist 0, CRFR2-BP ag 2, CRFR2-BP antag 17 and V-ATPase pH -1.
Screening COC(=O)C(CC(=O)c1cccc(OC)c1)c1ccc(F)cc1 (stereo unspecified) returned NTR1 agonist -1, CRFR2-BP ag 0, CRFR2-BP antag 55* and V-ATPase pH -4.
`CCCCC[C@@H](/C=C/C1C(=O)C=C[C@H]1C/C=C\CCCC(=O)O)OC(C)=O` (stereo partly specified) gave CRFR2-BP ag 0, CRFR2-BP antag 5 and V-ATPase pH 0.
CCC(C)NC(=O)Cn1cnc2sc(C)c(S(=O)(=O)N3CCCCC3)c2c1=O (stereo unspecified) was read as NTR1 agonist 0, CRFR2-BP ag -1, CRFR2-BP antag 62* and V-ATPase pH -1.
Screening O=C(c1sc2ccccc2c1Cl)N1CCN(CCc2ccccn2)CC1 returned NTR1 agonist 2, CRFR2-BP ag 1, CRFR2-BP antag -3 and V-ATPase pH 2.
For Cc1cccc(NC(=O)Nc2ccc(Oc3c(F)c(F)c(F)c(F)c3F)cc2)c1 the results were NTR1 agonist -1, CRFR2-BP ag -1, CRFR2-BP antag 2 and V-ATPase pH 3.
For COC(=O)c1c(-c2ccc(F)cc2)csc1NC(=O)C1CCCO1 (stereo unspecified) the results were NTR1 agonist 4, CRFR2-BP ag 0, CRFR2-BP antag 1 and V-ATPase pH -1.
For Cc1cc([N+](=O)[O-])ccc1NCc1ccco1 the results were NTR1 agonist 0, CRFR2-BP ag 0, CRFR2-BP antag 59* and V-ATPase pH 1.
For O=C(NCCc1csc(-c2ccccc2)n1)c1c(F)cccc1Cl the results were NTR1 agonist 0, CRFR2-BP ag -1, CRFR2-BP antag 88* and V-ATPase pH 1.
For O=[N+]([O-])c1cc2ccccc2c(O)c1O the results were CRFR2-BP ag -2, CRFR2-BP antag 7 and V-ATPase pH -1.
COc1ccc(CCNC(=O)CCc2cc(OC)c(OC)c(OC)c2)cc1OC was read as NTR1 agonist -2, CRFR2-BP ag 0, CRFR2-BP antag 7 and V-ATPase pH -2.
`CCCCNC(=O)c1sc(=S)n2c1[nH]c(=O)c1ccccc12` gave NTR1 agonist 6, CRFR2-BP ag 50*, CRFR2-BP antag 55* and V-ATPase pH -2.
Screening CCOC(=O)c1sc(NC(=O)c2cccc(S(=O)(=O)N(CC)CC)c2)cc1C returned NTR1 agonist -2, CRFR2-BP ag -1, CRFR2-BP antag 1 and V-ATPase pH 0.
`Cc1cccc(-c2nc(CS(=O)CC(=O)N3CC(C)CC(C)C3)c(C)o2)c1` (stereo unspecified) gave NTR1 agonist 0, CRFR2-BP ag -1, CRFR2-BP antag 55* and V-ATPase pH 0.
Screening CCN(c1ccccc1)c1nc(=O)c2cccnc2s1 returned NTR1 agonist 0, CRFR2-BP ag 1, CRFR2-BP antag 29 and V-ATPase pH 1.
Cc1cc2[nH]c(=O)cc(-c3ccccc3)n2n1 was read as NTR1 agonist 0, CRFR2-BP ag 1, CRFR2-BP antag -7 and V-ATPase pH -1.
COc1ccc2[nH]cc(CCNC(=O)Cn3cc(C)c(=O)[nH]c3=O)c2c1 was read as CRFR2-BP ag -1, CRFR2-BP antag -13 and V-ATPase pH 3.
Screening CCOC(=O)c1c(NC(=O)C(=O)N/N=C/c2ccc(O)c(OC)c2)sc2c1CCCCC2 returned NTR1 agonist 18, CRFR2-BP ag -2, CRFR2-BP antag 55* and V-ATPase pH 8.
`CSc1cccc(CN2CCCC(CNC(=O)c3ccco3)C2)c1` (stereo unspecified) gave NTR1 agonist 0, CRFR2-BP ag -1, CRFR2-BP antag -3 and V-ATPase pH 1.
For Cc1cc(N2CCOCC2)nc(NCc2ccccc2)n1 the results were NTR1 agonist 1, CRFR2-BP ag 122*, CRFR2-BP antag 15 and V-ATPase pH 2.
Screening O=C1S/C(=C\c2ccc(O)c([N+](=O)[O-])c2)C(=O)N1Cc1cccc([N+](=O)[O-])c1 returned NTR1 agonist 3, CRFR2-BP ag 5, CRFR2-BP antag 92* and V-ATPase pH -2.
For CSCCC(NC(=O)c1ccccc1Br)C(=O)NCC(c1ccco1)N1CCCCC1 (stereo unspecified) the results were NTR1 agonist 3, CRFR2-BP ag -2, CRFR2-BP antag -4 and V-ATPase pH 1.
